Sfp PPTase inh: blocks B. subtilis Sfp PPTase activity; actives 3.5% (n = 310,000); Biochemical Sfp PPTase activity, qHTS; Potency, µM, usual class: inhibitors;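 further: the enzyme is Sfp with the accession as filed and its product quenches rhodamine fluorescence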
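After 15 min at room temperature with compound, 15 nM Sfp received 5 uM rhodamine-CoA plus 12.5 uM BHQ-2-ybbR (50 mM Hepes pH 7.6, 10 mM MgCl2). Rate came from the fluorescence difference over 30 min, ex 525/em 598 nm.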
VDR inhibitor: inhibitors of human vitamin D receptor | VDR-SRC2-3 peptide fluorescence polarization, 2 h | P11473 | Potency, µM, hits mostly inhibitors | actives 0.93% (n = 400,000) | AID 504847
Target sequence (P11473 whole entry, looked up): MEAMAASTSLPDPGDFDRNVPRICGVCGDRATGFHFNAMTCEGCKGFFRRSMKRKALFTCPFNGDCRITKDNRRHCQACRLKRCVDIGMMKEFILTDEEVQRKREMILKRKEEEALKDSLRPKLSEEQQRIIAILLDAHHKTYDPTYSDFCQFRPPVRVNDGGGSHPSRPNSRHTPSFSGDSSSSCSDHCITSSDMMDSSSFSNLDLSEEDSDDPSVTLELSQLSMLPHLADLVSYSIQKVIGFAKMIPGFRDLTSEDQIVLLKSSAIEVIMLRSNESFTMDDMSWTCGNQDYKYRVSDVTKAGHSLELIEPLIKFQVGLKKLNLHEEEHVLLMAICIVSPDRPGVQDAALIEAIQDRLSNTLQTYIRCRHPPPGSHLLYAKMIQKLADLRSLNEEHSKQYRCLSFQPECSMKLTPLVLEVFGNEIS
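Reagent solutions, kept cold and dark, are dispensed first; compounds are then pinned in at 23 nl, plates briefly spun, and incubated 2 h at ambient temperature. Inhibition of VDR–SRC2-3 peptide binding is read by fluorescence polarization.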
PLK1 PBD inh: blocks phosphopeptide binding to human PLK1 polo-box domain | Plk1 PBD binding of FITC phosphopeptide, fluorescence polarization | actives 2.8% (n = 360,000) | P53350 | Potency, µM, most hits filed as inhibitors; further: series mostly up to about 57 µM; nearly all actives have a fitted effect of over 65% in size
IDH1 R132H inh: inhibitors of human mutant IDH1 R132H; IDH1-R132H enzyme, NADPH consumption, diaphorase/resazurin fluorescence; Potency, µM (highest dose often 76.6 µM), usual class: inhibitors; actives 0.093% (n = 390,000); O75874; AID 602179; further: nearly all actives have a fitted effect of over 65% in size
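IDH1-R132H (0.5 ug/mL) preincubated 30 min with compound, then NADPH (0.016 mM) and alpha-KG (2 mM) added; 80 min at RT, pH 7.5. Remaining NADPH coupled via diaphorase/resazurin to fluorescence (540/590 nm); concentration-response curves normalized to no-enzyme control.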
rTrxR1 inhibitor: blocks rat thioredoxin reductase 1. O89049. recombinant rTrxR1, NADPH fluorescence consumption, selenite substrate. Potency, µM (highest dose often 114 µM), actives largely listed as inhibitors. actives 1% (n = 390,000). AID 588453; further: nearly all actives have a fitted effect of over 65% in size
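Rat TrxR1 (90 nM in the dispensed reagent) was pre-reduced with 400 uM NADPH for 5 min at room temperature, then incubated with compound for 15 min. After 400 uM selenite was added, NADPH fluorescence (Ex 340/Em 450 nm) was followed for 8 min.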
TrxR1 substrate: is turned over as a substrate by rat TrxR1; actives 0.01% (n = 390,000); Potency, µM (highest dose often 114 µM); purified TrxR1 substrate turnover, NADPH consumption readout; AID 588456; further: nearly all actives have a fitted effect of over 50% in size
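Rat TrxR1, dispensed at 90 nM, was prereduced with 400 uM NADPH (final) for 5 min at ~22 deg C, then incubated with compound 15 min before 400 uM selenite. A first-read NADPH fluorescence drop versus no-compound background flagged substrates.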
Of the large screens only hits and unclear results are named; the others gave an inactive call; ! = not confirmed by another sample. Sampled rows, rich in hits. Any-hit rate of the full collection: about 5.2%. The call rests on the fitted dose curve; in most records, active means well fitted curve in the direction sought with a large enough effect; inconclusive means small, poorly fitted or top-dose-only effect, or another doubt; inactive means no such curve, though single readings can be large; an effect the other way counts as inactive or inconclusive.

N#C/C(=C\c1ccc(OC(=O)c2ccccn2)cc1)C(N)=O	Sfp PPTase inh 50µM, rTrxR1 inhibitor inconclusive
O=C(Nc1ccc2[nH]c(=S)sc2c1)c1ccccc1	Sfp PPTase inh 50µM, VDR inhibitor inconclusive, PLK1 PBD inh inconclusive
COc1ccc(S(=O)(=O)Nc2c(O)ccc3ccccc23)cc1OC	VDR inhibitor inconclusive, PLK1 PBD inh 29.9µM (no result: Sfp PPTase inh)
COc1ccc(C(=O)C[n+]2cn(C(F)F)c3ccccc32)c(F)c1	VDR inhibitor inconclusive, PLK1 PBD inh 13µM, rTrxR1 inhibitor inconclusive
O=C(Nc1ccc[n+](CC(=O)c2cccc3ccccc23)c1)c1ccccc1	Sfp PPTase inh 56.2µM
C=CCn1c(CNc2ccccc2)nnc1SCC(=O)N/N=C/c1ccc(O)cc1O	PLK1 PBD inh 27µM
CCCCC(=O)Nc1ccc(C(=O)OCc2cc(=O)n3nc(C4CC4)sc3n2)cc1	none (no result: Sfp PPTase inh, PLK1 PBD inh)
O=C(O)c1ccc2c(=O)n3c(nc2c1)/C(=C/c1ccc(Cl)cc1Cl)CC3	PLK1 PBD inh 27µM
Cc1ccc(S(=O)(=O)/N=C2/NC(=O)/C(=C/c3cccnc3)S2)cc1	VDR inhibitor inconclusive
Cc1ccc(-c2csc3n[nH]c(=S)n23)cc1	Sfp PPTase inh 13µM, rTrxR1 inhibitor inconclusive
COc1ccc(-c2ccc([C@H]3[C@@H]4C=CCC[C@@]4(C)C(=O)N3Cc3ccccc3)c(F)c2)cc1OC	Sfp PPTase inh 20µM
COC(=O)c1c(NC(=O)c2nc3ccccc3s2)sc2c1CCN(C(C)=O)C2	Sfp PPTase inh inconclusive
c1ccc(C2=Nn3c(Cn4nnc5ccccc54)nnc3SC2)cc1	none
COc1ccc(OC)c(NC(=O)c2cc3cc(C)ccc3n2C)c1	none (no result: Sfp PPTase inh, PLK1 PBD inh)
COCCn1c(C)cc(C(=O)CSc2n[nH]c(N)n2)c1C	Sfp PPTase inh 25µM
C[C@@H](C(=O)NCc1ccc(C(F)(F)F)nc1)[C@H]1C[C@]1(C)[C@H](NC(=O)OCc1ccccc1)c1ccccc1	none (no result: VDR inhibitor, PLK1 PBD inh, IDH1 R132H inh, rTrxR1 inhibitor, TrxR1 substrate)
COc1ccc(CN2C(=O)/C(=C/c3ccncc3)SC2=S)cc1	Sfp PPTase inh inconclusive, VDR inhibitor 50µM, PLK1 PBD inh inconclusive, IDH1 R132H inh inconclusive
CCOc1cccc2sc(N(CCCN(C)C)C(=O)c3ccc(S(=O)(=O)N(CC)Cc4ccccc4)cc3)nc12	Sfp PPTase inh 50.1µM
CC(C)c1nnc(NC(=O)CCS(=O)(=O)c2ccccc2)s1	rTrxR1 inhibitor inconclusive
Cc1cc(C)c(S(=O)(=O)NCC(c2cccs2)S(=O)(=O)c2ccccc2)c(C)c1 (configuration not stated)	rTrxR1 inhibitor 2.51µM (no result: Sfp PPTase inh, PLK1 PBD inh)
CC1=C(/C=C/C(C)=C\C=C\C(C)=C\C(=O)O)C(C)(C)CCC1	VDR inhibitor 56µM! (no result: PLK1 PBD inh, IDH1 R132H inh, rTrxR1 inhibitor, TrxR1 substrate)
CCc1ccc(NC(=O)Nc2cccs2)cc1	Sfp PPTase inh 50µM
CCCCCCCC1=Cc2ccc(F)cc2C(C(C(C)=O)C(=O)OC)N1C(=O)OC (configuration not stated)	none (no result: PLK1 PBD inh, IDH1 R132H inh, rTrxR1 inhibitor, TrxR1 substrate)
O=C(Cn1c(=O)c2cccn2c2ccc(F)cc21)N1CCN(c2ccccc2F)CC1	none (no result: Sfp PPTase inh, PLK1 PBD inh)
COC(=O)c1ccc(Cl)c(S(=O)(=O)N2CCCC2)c1	none
COC(=O)N[C@@H](CCc1ccccc1)[C@]1(C(C)=O)CCCC1=O	none (no result: PLK1 PBD inh, IDH1 R132H inh, rTrxR1 inhibitor, TrxR1 substrate)
C(=C\c1ccccn1)/c1ccccc1	none (no result: Sfp PPTase inh, VDR inhibitor, PLK1 PBD inh, IDH1 R132H inh)
COc1cccc(OC)c1C1=Nn2c(nnc2-c2ccccc2C)SC1	none (no result: VDR inhibitor, PLK1 PBD inh, IDH1 R132H inh, rTrxR1 inhibitor, TrxR1 substrate)
COc1ccc(CC(=O)NNC(=O)c2cc(Cl)ccc2OC)cc1	none (no result: Sfp PPTase inh)
Cn1c(=O)[nH]c(=O)c2c1nc(SCC(=O)O)n2CCCc1ccccc1	none
COc1cccc(C(O)c2nc(-c3cccc(C#N)c3)cs2)c1 (configuration not stated)	none (no result: Sfp PPTase inh, VDR inhibitor, IDH1 R132H inh, rTrxR1 inhibitor, TrxR1 substrate)
Cc1ccccc1N1CCN(C(=O)c2ccccc2NC(=O)c2ccccc2C(=O)O)CC1	PLK1 PBD inh 30µM
Cc1ccc(/C=C2/C(=O)c3ccc(C(=O)O)cc3C2=O)o1	Sfp PPTase inh 12.6µM, PLK1 PBD inh 23.8µM, rTrxR1 inhibitor inconclusive
Cc1ccc(/C=N\NC(=O)c2csnn2)cc1	Sfp PPTase inh 10µM, PLK1 PBD inh inconclusive
O=C(Cn1c2ncccc2c(=O)n1-c1ccccc1)Nc1ccc(Cl)cc1C(F)(F)F	none (no result: Sfp PPTase inh, PLK1 PBD inh)
COc1ccc(NC(=O)c2c(NC(=O)CCC(=O)O)sc(-c3ccccc3)c2C)cc1	Sfp PPTase inh 15.8µM, VDR inhibitor inconclusive, PLK1 PBD inh 23.8µM
